# Among all 39,000 compounds or so, about 3,300 (8.5%) were called active. This is one part of a sample in which actives are shown more often than they occur.
# System: HepG2
# Experiment: cytotoxicity call (relative viability < 0.9)
# Conditions: 10 µM
row,Structure (SMILES),cytotoxicity call
1,CCC(=O)Nc1ccc2c(c1)C(=O)N(C)C[C@@H](OC)[C@@H](C)CN(C(=O)CN1CCOCC1)[C@@H](C)CO2,inactive
2,C[C@H]1CN([C@@H](C)CO)C(=O)c2cccc(NC(=O)C3CC3)c2O[C@H]1CN(C)Cc1ccc(-c2ccccc2)cc1,inactive
3,Cn1c(=O)cc(N2CCC[C@@H](N)C2)n(Cc2ccccc2C#N)c1=O,inactive
4,COc1ccc(S(=O)(=O)N2C[C@@H](O)COC[C@@H]3O[C@H](CC(=O)NCCCN(C)C)CC[C@H]32)cc1,inactive
5,C[C@H](CO)N1C[C@H](C)[C@@H](CN(C)Cc2ccccc2)OCCCC[C@H](C)Oc2ccc(NC(=O)Nc3cccc4ccccc34)cc2C1=O,inactive
6,C[C@H](CO)N1C[C@H](C)[C@H](CN(C)C(=O)Nc2ccc(C(F)(F)F)cc2)Oc2c(NC(=O)Nc3cccc4ccccc34)cccc2C1=O,inactive
7,Cn1cc(CO)cn1,inactive
8,C[C@@H]1CN([C@@H](C)CO)C(=O)Cc2cc(NC(=O)Nc3ccc4c(c3)OCO4)ccc2O[C@@H]1CN(C)Cc1ccc(C(=O)Nc2ccccc2N)cc1,active
9,C[C@H](O)C#Cc1cnc2c(c1)C(=O)N([C@@H](C)CO)C[C@@H](C)[C@H](CN(C)C(=O)Nc1ccc(C(F)(F)F)cc1)O2,inactive
10,CCCCC1C(=O)N(c2ccccc2)N(c2ccc(O)cc2)C1=O (stereo unspecified),active
11,CC(C)NC(=O)Nc1ccc2c(c1)C(=O)N([C@H](C)CO)C[C@H](C)[C@@H](CN(C)Cc1ccc(C(=O)O)cc1)O2,inactive
12,CCCN(C)C[C@H]1OCCCC[C@H](C)Oc2ccc(NC(=O)Nc3ccc(C(F)(F)F)cc3)cc2C(=O)N([C@@H](C)CO)C[C@H]1C,active
13,COc1ccc(CN(C)C[C@H]2Oc3ccc(NC(=O)CCCCCC(=O)Nc4ccccc4N)cc3CC(=O)N([C@H](C)CO)C[C@H]2C)cc1,inactive
14,C[C@H](CO)N1C[C@H](C)[C@H](CN(C)CC2CC2)Oc2cc(C#Cc3ccccc3F)ccc2S1(=O)=O,active
15,C[C@H]1CN([C@@H](C)CO)C(=O)c2cc(C#Cc3ccc(F)cc3)cnc2O[C@H]1CN(C)CC1CCOCC1,inactive
16,CC(C)NC(=O)N(C)C[C@H]1OCCCC[C@H](C)Oc2ccc(NC(=O)Nc3ccc(C(F)(F)F)cc3)cc2C(=O)N([C@@H](C)CO)C[C@H]1C,inactive
17,C[C@@H]1CN([C@H](C)CO)C(=O)Cc2cc(NC(=O)Nc3ccc(F)cc3)ccc2O[C@@H]1CN(C)CC1CCCCC1,active
18,COc1ccc(S(=O)(=O)Nc2ccc3c(c2)C(=O)N([C@H](C)CO)C[C@@H](C)[C@@H](CN(C)CC2CCCCC2)OCCCC[C@@H](C)O3)cc1,active
19,O=C(N[C@@H]1C=C[C@H](CC(=O)N2CCOCC2)O[C@@H]1CO)c1ccccn1,inactive

row,Structure (SMILES),cytotoxicity call
1,Fc1cccc(-c2csc(COc3ccccc3Cl)n2)c1,inactive
2,COCC(=O)N1C[C@H](C)[C@@H](OC)CN(C)C(=O)c2cc(NC(=O)c3ccc(OC)cc3)ccc2OC[C@H]1C,inactive
3,COc1ccc(S(=O)(=O)N(C)C[C@@H]2Oc3ccc(NC(=O)Nc4ccc(Cl)c(Cl)c4)cc3CC(=O)N([C@@H](C)CO)C[C@@H]2C)cc1Cl,active
4,O=C(CCCCCCC(=O)Nc1ccc([C@H]2O[C@@H](CSc3ccncc3)C[C@H](c3ccccc3)O2)cc1)NO,inactive
5,COc1ccccc1O[C@@H](C)C(=O)NN,inactive
6,COc1ccc(NC(=O)Nc2ccc3c(c2)C(=O)N([C@@H](C)CO)C[C@@H](C)[C@H](CN(C)Cc2ccc(Oc4ccccc4)cc2)O3)cc1,inactive
7,C[C@@H]1CCCCO[C@@H](CN(C)C(=O)Nc2cccc3ccccc23)[C@@H](C)CN([C@H](C)CO)C(=O)c2cc(NS(C)(=O)=O)ccc2O1,inactive
8,COc1cccc(c1)CN1CC[C@]2(CC1)CN([C@H](CO)c1c2c2ccc(cc2n1C)OC)C(=O)Nc1ccc(cc1)F,inactive
9,CC(C)Cc1ccc([C@@H](C)c2nc(-c3cccs3)no2)cc1,inactive
10,CC(=O)N(C)C[C@@H]1Oc2cc(C#CCN(C)C)ccc2S(=O)(=O)N([C@@H](C)CO)C[C@@H]1C,inactive
11,C[C@@H]1CCCCO[C@@H](CN(C)Cc2ccc(Cl)c(Cl)c2)[C@H](C)CN([C@H](C)CO)C(=O)c2cc(NC(=O)Cc3ccccc3)ccc2O1,inactive
12,Cc1ccc(S(=O)(=O)N(C)C[C@@H]2OCCCC[C@@H](C)Oc3ccc(NS(=O)(=O)c4ccc(Cl)cc4)cc3C(=O)N([C@H](C)CO)C[C@H]2C)cc1,inactive
13,C[C@H]1CN([C@@H](C)CO)C(=O)c2c(c3ccccc3n2C)-c2ccccc2CO[C@H]1CN(C)Cc1ccc(Oc2ccccc2)cc1,inactive
14,COc1cc(O)c2c(=O)cc(C)oc2c1CC=C(C)C,inactive
15,C[C@H]1CN([C@@H](C)CO)C(=O)c2cccc(NC(=O)NC3CCCCC3)c2O[C@H]1CN(C)S(=O)(=O)c1cn(C)cn1,inactive
16,C[C@@H]1CN([C@@H](C)CO)C(=O)c2cc(NC(=O)Nc3cccc4ccccc34)ccc2O[C@@H]1CN(C)Cc1ccncc1,inactive
17,CC(C)C[C@@H]1NC(=O)[C@@H]2C[C@H](C(=O)NCCCCCNC(=O)CS)[C@H](c3cccc(OCCO)c3)N2C1=O,inactive
18,CC(C)NC(=O)N(C)C[C@@H]1Oc2c(NC(=O)C3CCCCC3)cccc2C(=O)N([C@H](C)CO)C[C@H]1C,inactive
19,COc1ccc(NC(=O)N(C)C[C@H]2Oc3c(NC(=O)c4cnccn4)cccc3C(=O)N([C@H](C)CO)C[C@H]2C)cc1,inactive
